Source: PubChem
Shown is part of a subset that was picked to be rich in hits.
ST2 inh: IL1RL1 inhibition. Q01638. AlphaLISA ST2-Fc/biotin-IL-33 interaction, 1 h. inhibition, % for hits at 17 µM. 78,000 tested, 2.3% active; in the data active means inhibition above about 30%
Target sequence (Q01638 whole entry, looked up): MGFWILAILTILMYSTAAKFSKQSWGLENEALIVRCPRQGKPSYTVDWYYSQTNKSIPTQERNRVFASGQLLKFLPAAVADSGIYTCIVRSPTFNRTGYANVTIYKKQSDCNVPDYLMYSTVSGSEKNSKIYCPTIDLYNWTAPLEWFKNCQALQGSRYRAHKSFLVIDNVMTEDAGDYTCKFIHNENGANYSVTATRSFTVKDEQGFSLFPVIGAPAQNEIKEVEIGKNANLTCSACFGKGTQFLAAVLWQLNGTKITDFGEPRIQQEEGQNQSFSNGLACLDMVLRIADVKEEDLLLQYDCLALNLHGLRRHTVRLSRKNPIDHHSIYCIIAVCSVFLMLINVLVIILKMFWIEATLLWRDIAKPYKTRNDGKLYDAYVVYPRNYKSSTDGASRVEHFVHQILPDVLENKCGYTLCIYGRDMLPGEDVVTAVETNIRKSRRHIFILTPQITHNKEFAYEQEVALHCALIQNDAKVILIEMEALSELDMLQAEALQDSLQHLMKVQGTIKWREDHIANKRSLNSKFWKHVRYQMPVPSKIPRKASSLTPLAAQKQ
Of the large screens only hits and unclear results are named; the others gave an inactive call.

Cc1cccc2cc(C(=O)N3CCOC(c4ccc(Cl)cc4)C3)oc12 (stereo not drawn)	none
O=C(CN1C(=O)C2CCCCN2C(=O)c2ccccc21)N1CCN(Cc2ccccc2)CC1 (stereo not drawn)	none
Oc1ccccc1C1=Nc2ccccc2N=C(c2cccc(F)c2)C1	ST2 inh 30.0%
CC1CCN(Cc2cc(Cn3ccnc3)c3cccnc3c2O)CC1	ST2 inh 51%
Cc1ccccc1Cn1c(NCc2ccccc2)nc2c1c(=O)n(C)c(=O)n2C	none
COc1ccc(Br)cc1/C=C1/SC(=N)N(c2ccc3c(c2)OCO3)C1=O	ST2 inh 40.0%
CCOCCCNC(=O)c1ccc2c(c1)NC(=O)C(N1CCCC1)S2 (stereo not drawn)	none
CSc1ccc(NC(=O)c2sc3nc(-c4ccc(F)cc4)ccc3c2N)cc1	ST2 inh 44.0%
CCNC(=O)N[C@H]1[C@H](O)[C@@H](N2CCN(c3ccccc3OC)CC2)[C@@H]2OC[C@H]1O2	none
CC(C)(C)c1[nH]nc2c1C(c1ccccc1Cl)C(C#N)=C(N)O2 (stereo not drawn)	none
CC(C)NC(=O)[C@@H](C)[C@@H]1CC[C@@]2(C)CC[C@H](NC(=O)COc3ccccc3)[C@@H](C)[C@@H]2[C@H]1O	none
CCCCOc1ccc(C(=O)Nc2ccc(OCC)cc2[N+](=O)[O-])cc1	none
CSc1ccccc1NC(=O)CC1Sc2ccc(C(F)(F)F)cc2NC1=O (stereo not drawn)	none
CCn1c(C)csc1=NC(=O)c1ccccc1O	none
COc1ccc2nc3oc(C(=O)N4CCC(N5CCCCC5)CC4)cc3cc2c1	none
Cn1nnc(-c2ccc(C(=O)N3CC(c4cccnc4)C3)cc2)n1	none
Cn1c(=O)cc2c3c(c(N4CCCCC4)ccc31)C(=O)c1ccccc1-2	ST2 inh 44%
Cc1ccc2c(N)c(C(=O)c3ccc(Cl)cc3)sc2n1	none
CCCCc1cc(C[C@H]2CNCC[C@H]2CC(=O)N2CCc3cc(OC)c(OC)cc3C2)no1	none
Cc1nc(C(C)C)ncc1C(=O)N(C)Cc1snnc1C	none
O=C(Nc1ccc2oc(-c3ccc(F)cc3)nc2c1)c1ccccc1	none
O=c1/c(=C/c2ccccc2F)sc2nc3ccccc3n12	none
O=[N+]([O-])c1ccc(N2CCN(S(=O)(=O)Cc3ccccc3)CC2)cc1NCc1cccnc1	none
O=S(=O)(c1ccc([C@@H]2Nc3ccc(Br)cc3[C@@H]3C=CC[C@@H]32)cc1)N1CCOCC1	none
CN(C)CCNC(=O)Cc1c(C(=O)O)[nH]c2ccccc12	none
CN1/C(=C\C(=O)c2ccc([N+](=O)[O-])cc2)C(C)(C)c2ccccc21	ST2 inh 36%
COc1ccc(NC(=O)c2coc(=O)c3ccccc23)c(OC)c1	none
COc1c(Sc2ccc([N+](=O)[O-])cc2)c(C)nn1-c1ccccc1	ST2 inh 30%
O=C(NCCc1ccccc1)C(=O)NCC1OCCc2ccccc21 (stereo not drawn)	none
O=[N+]([O-])c1ccccc1OCC(O)CN1CCN(c2ccccc2F)CC1 (stereo not drawn)	none
CN(C(=O)c1cccs1)C(Cc1ccccc1)C1CCN(C(=O)C2=CCCC2)CC1 (stereo not drawn)	none
CC(C)Cc1ccc(S(=O)(=O)Nc2cccc(Cl)c2)cc1	none
Cc1ccccc1Cn1c(N)nc2ccccc21	none
CCC(=O)N1CCN(c2ccc(F)cc2[N+](=O)[O-])CC1	none
CC(C)(C)Sc1ccc(SC#N)s1	none
Cn1c(=O)c2c(nc(NCc3cccnc3)n2Cc2cccc3ccccc23)n(C)c1=O	ST2 inh 30%
O=C(Cn1c2ccccc2c(=O)c2ccccc21)Nc1ccccc1F	none
Cc1ccc(S(=O)(=O)Nc2ccc(=O)n3c2[C@@H]2C[C@@H](CN(C(=O)COc4ccccc4)C2)C3)cc1	none
O=C1c2ccccc2C(=O)N1CCc1ccccc1	none
C=C(C)Cn1c(SC)nc2sc3c(c2c1=O)CC(C)(C)OC3	none
Cc1ccc(C2=C/C(=C\c3cccs3)C(=O)O2)cc1C	ST2 inh 68.0%
CCN1CC(n2cnc(-c3ccccc3)c2-c2ccc3occc3c2)CC1=O (stereo not drawn)	none
O=C(O)c1cccc2c1NC(c1ccccc1Br)C1CC=CC21 (stereo not drawn)	none
COc1ccc(C2C3=C(CCCC3=O)NC3=C2C(=O)c2ccccc23)cc1 (stereo not drawn)	none
CCNC(=O)c1cccn1-c1nnc(N2CCCCC2)s1	none
COc1ccc(N2CCN(c3cc(N4CCN(C)CC4)ccc3[N+](=O)[O-])CC2)cc1	ST2 inh 44%
Cc1ccc(NS(=O)(=O)c2ccc3[nH]c(=O)c(=O)[nH]c3c2)cc1F	none
c1ccc(-c2ncn(CCc3cnc[nH]3)c2-c2ccc3c(c2)OCCO3)cc1	none
CCOC(=O)CSc1nc2c(c(=O)n1-c1ccc(F)cc1)SCC2	none
CCCCOC(=O)C1=C(C)Nc2ncnn2C1c1ccc(SC)cc1 (stereo not drawn)	none
CCN1C(C(=O)c2ccccc2)=C(Nc2ccccc2C)c2ccccc2S1(=O)=O	ST2 inh 31%
O=C1NC(=O)/C(=C\c2cc(Br)ccc2OCc2ccc(C(=O)O)cc2)N1	none
O=C(NCCc1nc2cccnc2n1C1CCCCC1)Nc1cccc(Br)c1	none
O=C(Nc1nccs1)c1ccc(NC(=O)C(c2ccccc2)c2ccccc2)cc1	none
O=C(O)c1ccc(S(=O)(=O)N2CCCC2)cc1	ST2 inh 35%
CC(c1ccccc1)N1C(=O)c2ccccc2C1C(=O)NC1CCCC1 (stereo not drawn)	none
Cc1ccccc1Cn1cc(SCC(=O)NCc2ccco2)c2ccccc21	none
O=S(=O)(c1ccccc1)N(Cc1ccccc1)Cc1ccccc1	none
COc1ccc(OC)c(-c2cc(C(=O)Nc3sc4c(c3C#N)CCC4)no2)c1	none
CCC(C)Nc1nc(-c2cc(OC)c(OC)c(OC)c2)nc2ccccc12 (stereo not drawn)	none
CC(=O)N1C(C[N+](=O)[O-])CC(C)N1c1ccccc1 (stereo not drawn)	none
O=C(c1ccc2nc(C3CCCCC3)oc2c1)N1CCCN(c2ncccn2)CC1	none
O=C(C[C@@H]1CCNC[C@@H]1Cc1cc(COc2ccccc2)on1)N1CCN(c2ccccc2)CC1	ST2 inh 42%
O=C(C(Cl)Cl)N1CCN(c2ccc([N+](=O)[O-])cc2)CC1	none
O=C(CN1CCN(Cc2ccc(F)cc2Cl)S1(=O)=O)Nc1cccc(Cl)c1	none
O=C(NCCO)c1cc2n(n1)CCCN(c1nc3ccccc3s1)C2	none
O=C(Nc1cccc(OCc2cc(=O)n3cc(Cl)ccc3n2)c1)c1ccccc1	none
COc1ccccc1CNc1ccc2c(c1)ncn2C1CCCCC1	ST2 inh 33%
Cc1ccc(-c2nnc(N3CCN(C)CC3)c3ccccc23)cc1	none
Cn1c(C(=O)NC(c2ccccc2)c2ccccc2)cc2c(=O)n3ccccc3nc21	none
O=C(COc1ccccc1)N1CCN(c2ccc([N+](=O)[O-])c(NCCc3ccccc3)c2)CC1	ST2 inh 33%
O=c1/c(=C/c2cccc([N+](=O)[O-])c2)sc2n1CN(c1ccc3c(c1)OCO3)CN=2	ST2 inh 36%
COc1ccccc1CNC(=O)c1ccc(N(Cc2ccccc2Cl)S(C)(=O)=O)cc1	none
Cc1nc2c(C(=O)NCc3cccnc3)c[nH]n2c(=O)c1Cc1ccc(F)cc1Cl	none
NC(CO)C(O)c1ccc([N+](=O)[O-])cc1 (stereo not drawn)	none
COc1cccc2c1OCC(CN(C)CC1CCN(Cc3ccc(C)o3)CC1)=C2	none
CCCOc1ccc(C(O)=C2C(=O)C(=O)N(CCCN(C)C)C2c2cccc([N+](=O)[O-])c2)cc1 (stereo not drawn)	none
COc1ccc(CNC(=O)C[C@@H]2CCNC[C@@H]2Cc2cc(-c3ccccc3)on2)cc1OC	none
CC(Sc1oc(-c2ccco2)nc1S(=O)(=O)c1ccc(F)cc1)c1ccccc1 (stereo not drawn)	none
O=C(c1ccc(S(=O)(=O)N2CCCCC2)cc1)N1CCN=C1SCc1ccc(Cl)cc1	none
CC1CN(C(=O)c2ccccc2Cl)CCN1C(=O)c1ccccc1Cl (stereo not drawn)	none
Cn1c(=O)c2cc(S(=O)(=O)Nc3ccc(F)c(F)c3)ccc2n(C)c1=O	none
